The panel holds about 79,000 compounds, 15% with a hit somewhere; the sample as a whole holds those more often. A number with no mark means an inactive call. Active and inactive are the calls of the source. No stated cut-off is given here; in the data, active means growth inhibition above about 70%; inactive means the rest.
Key:
[1] = NCI Yeast Anticancer Drug Screen. Data for the rad50 strain (AID 155);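 further: 0% = growth of vehicle-only cultures of the same strain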; settings: S. cerevisiae rad50 strain growth inhibition, hits give high values
In short: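 Cells are treated with compound, grown, and their growth is then scored against vehicle-only cultures of the same repair-deficient yeast strain.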

[2] = NCI Yeast Anticancer Drug Screen. Data for the mec2-1 strain (AID 157); settings: S. cerevisiae mec2-1 strain, hits give high values
In short: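 Cells of the genetically defined mec2-1 yeast strain are incubated with test compound. Inhibition of growth is calculated against vehicle-treated controls.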

[3] = NCI Yeast Anticancer Drug Screen. Data for the sgs1 mgt1 strain (AID 161);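 further: 0% = growth of cultures given vehicle only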; settings: S. cerevisiae sgs1 mgt1 strain, hits give high values
In short: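 Mutant yeast exposed to compound; growth scored against vehicle-only wells.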

[4] = NCI Yeast Anticancer Drug Screen. Data for the cln2 rad14 strain (AID 165);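 further: 0% = growth equal to vehicle treated cultures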; settings: S. cerevisiae cln2 rad14 strain, hits give high values
In short: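 The screen exposed genetically defined yeast (cln2 rad14) to test compounds and scored growth inhibition relative to vehicle-treated controls.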

[5] = NCI Yeast Anticancer Drug Screen. Data for the bub3 strain (AID 167); settings: S. cerevisiae bub3 mutant strain, hits give high values
In short: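 Part of a panel of yeast mutants defective in DNA damage repair or cell cycle regulation. Each strain is grown with compound, and inhibition is calculated relative to solvent-treated cultures.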

[6] = NCI Yeast Anticancer Drug Screen. Data for the mlh1 rad18 strain (AID 175); settings: S. cerevisiae mlh1 rad18 strain growth inhibition, hits give high values
In short: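 Compound-treated yeast growth, normalised to vehicle controls. Strain bears defined DNA repair mutations.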

[7] = at 5.0 µM (retest, dose inferred, filed as 0.5)
[8] = at 50.0 µM (retest, dose inferred, filed as 5.0)

For `CCOC(=O)n1c2ccccc2c(=O)n1CCO`, the growth inhibition [1, 7] was -23%, the growth inhibition [1, 8] was -15% and the growth inhibition ([1]; at 50.0 µM) was 97.5% (active). The growth inhibition [2, 7] was -16%, the growth inhibition [2, 8] was -19% and the growth inhibition ([2]; at 50.0 µM) was 98.9% (active). For the same molecule, the growth inhibition [3, 7] was -19%, the growth inhibition [3, 8] was -12% and the growth inhibition ([3]; at 50.0 µM) was 87.7% (active). The growth inhibition [4, 7] was -32%, the growth inhibition [4, 8] was -18% and the growth inhibition ([4]; at 50.0 µM) was 43.2%. For the same molecule, the growth inhibition [5, 7] was -28%, the growth inhibition [5, 8] was -11% and the growth inhibition ([5]; at 50.0 µM) was 97.3% (active). For the same molecule, the growth inhibition [6, 7] was -33%, the growth inhibition [6, 8] was -11% and the growth inhibition ([6]; at 50.0 µM) was 50%.
With `CCCCCC/C=C1\CCC(CN2CCOCC2)C1=O` (stereo not given) the growth inhibition [1, 7] was 53%, the growth inhibition [1, 8] was 96% (active) and the growth inhibition ([1]; at 50.0 µM) was 81.7% (active). For the same molecule, the growth inhibition [2, 7] was 23%, the growth inhibition [2, 8] was 97% (active) and the growth inhibition ([2]; at 50.0 µM) was 52%. For the same molecule, the growth inhibition [3, 7] was 16%, the growth inhibition [3, 8] was 96% (active) and the growth inhibition ([3]; at 50.0 µM) was 79.7% (active). The growth inhibition [4, 7] was 25%, the growth inhibition [4, 8] was 79% (active) and the growth inhibition ([4]; at 50.0 µM) was 63%. The growth inhibition [5, 7] was 48%, the growth inhibition [5, 8] was 98% (active) and the growth inhibition ([5]; at 50.0 µM) was 82.5% (active). For the same molecule, the growth inhibition [6, 7] was 59%, the growth inhibition [6, 8] was 97% (active) and the growth inhibition ([6]; at 50.0 µM) was 74.8% (active).
For `O=C(COc1ccc(Cl)cc1)OCCO`, the growth inhibition [1, 7] was 0%, the growth inhibition [1, 8] was 0% and the growth inhibition ([1]; at 50.0 µM) was 4.9%. The growth inhibition [2, 7] was -4%, the growth inhibition [2, 8] was 0% and the growth inhibition ([2]; at 50.0 µM) was -5.75%. The growth inhibition [3, 7] was -3%, the growth inhibition [3, 8] was -1% and the growth inhibition ([3]; at 50.0 µM) was 0.4%. For the same molecule, the growth inhibition [4, 7] was 3%, the growth inhibition [4, 8] was 5% and the growth inhibition ([4]; at 50.0 µM) was 40.4%. For the same molecule, the growth inhibition [5, 7] was 2%, the growth inhibition [5, 8] was 4% and the growth inhibition ([5]; at 50.0 µM) was -5.6%. It also gave a growth inhibition [6, 7] of 3%, a growth inhibition [6, 8] of 5% and a growth inhibition ([6]; at 50.0 µM) of -25.6%.
In the case of `Cc1cccc2c(Nc3ccc(NS(C)(=O)=O)cc3)c3ccccc3nc12`, the growth inhibition [1, 7] is reported as 55%, the growth inhibition [1, 8] is reported as 94% (active) and the growth inhibition ([1]; at 50.0 µM) is reported as 96.5% (active). It also gave a growth inhibition [2, 7] of -1%, a growth inhibition [2, 8] of 41% and a growth inhibition ([2]; at 50.0 µM) of 47.3%. The growth inhibition [3, 7] was 1%, the growth inhibition [3, 8] was 17% and the growth inhibition ([3]; at 50.0 µM) was 28.6%. It also gave a growth inhibition [4, 7] of -7%, a growth inhibition [4, 8] of 19% and a growth inhibition ([4]; at 50.0 µM) of -12.7%. It also gave a growth inhibition [5, 7] of -2%, a growth inhibition [5, 8] of 2% and a growth inhibition ([5]; at 50.0 µM) of 24.6%. The growth inhibition [6, 7] was -2%, the growth inhibition [6, 8] was 31% and the growth inhibition ([6]; at 50.0 µM) was 39.3%.
In the case of `CCOC(=O)C1CC(C(=O)OCC)C(=O)C1=O` (stereo not given), the growth inhibition [1, 7] is reported as 45%, the growth inhibition [1, 8] is reported as 96% (active) and the growth inhibition ([1]; at 50.0 µM) is reported as 96.3% (active). The growth inhibition [2, 7] was 27%, the growth inhibition [2, 8] was 95% (active) and the growth inhibition ([2]; at 50.0 µM) was 91% (active). The growth inhibition [3, 7] was 54%, the growth inhibition [3, 8] was 96% (active) and the growth inhibition ([3]; at 50.0 µM) was 43.6%. The growth inhibition [4, 7] was 28%, the growth inhibition [4, 8] was 97% (active) and the growth inhibition ([4]; at 50.0 µM) was 34.2%. The growth inhibition [5, 7] was 44%, the growth inhibition [5, 8] was 97% (active) and the growth inhibition ([5]; at 50.0 µM) was 94% (active). For the same molecule, the growth inhibition [6, 7] was 37%, the growth inhibition [6, 8] was 98% (active) and the growth inhibition ([6]; at 50.0 µM) was 47.9%.
